Legend:
[1] = target: ATP-dependent RNA helicase DDX24 (UniProt Q9GZR7); assay: cross-linking mass spectrometry
[2] = target: Spectrin alpha chain, non-erythrocytic 1 (UniProt Q13813); assay: cross-linking mass spectrometry
[3] = target: T1, Twinfilin-2 (UniProt Q6IBS0); assay: cross-link between two proteins; cross-linking mass spectrometry
T1 sequence: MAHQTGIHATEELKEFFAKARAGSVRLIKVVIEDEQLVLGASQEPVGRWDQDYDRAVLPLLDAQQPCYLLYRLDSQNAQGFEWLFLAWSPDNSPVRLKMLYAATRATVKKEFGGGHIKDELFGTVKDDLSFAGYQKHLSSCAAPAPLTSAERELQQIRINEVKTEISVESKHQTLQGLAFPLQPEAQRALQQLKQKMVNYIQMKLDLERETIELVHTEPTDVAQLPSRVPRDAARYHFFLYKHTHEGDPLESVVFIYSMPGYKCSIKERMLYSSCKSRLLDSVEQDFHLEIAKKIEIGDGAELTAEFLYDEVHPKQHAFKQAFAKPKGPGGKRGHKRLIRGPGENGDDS

[4] = target: Superkiller complex protein 8 (UniProt Q9GZS3); assay: as above

Substance: Large ribosomal subunit protein eL20, Q02543
- listed as a hit [1]: yes

Substance: Actin, cytoplasmic 1, P60709
- listed as a hit [2]: yes
- listed as a hit [3]: yes

Substance: RNA polymerase-associated protein CTR9 homolog, Q6PD62
- listed as a hit [4]: yes

— publication PMC12350791
